# Assays:
# Format in all cases: functional
# [1] = target: Solute carrier family 2, facilitated glucose transporter member 1 (Homo sapiens) (UniProt P11166); experiment: ST_JUDE_LEISH: Cytotoxicity at 2uM final concentration against transgenic Leishmania Mexicana promastigotes LmGLUT1 that are glucose transport deficient and complemented with the human glucose transporter GLUT1. Activity is measured by DNA content using SYBR green in vitro
# [2] = target: Hexose transporter 1 (Plasmodium falciparum) (UniProt O97467); experiment: ST_JUDE_LEISH: Cytotoxicity at 2uM final concentration against transgenic Leishmania Mexicana promastigotes LmPfHT that are glucose transport deficient and complemented with the Plasmodium falciparum hexose transporter. Activity is measured by DNA content using SYBR green in vitro
# [3] = target: Glucose transporter (Leishmania mexicana) (UniProt O61059); experiment: ST_JUDE_LEISH: Cytotoxicity at 2uM final concentration against transgenic Leishmania Mexicana promastigotes LmGT2 that are glucose transport deficient and complemented with the L. Mexicana glucose transporter 2. Activity is measured by DNA content using SYBR green in vitro
# Solute carrier family 2, facilitated glucose transporter member 1 (Homo sapiens), sequence (P11166 whole entry): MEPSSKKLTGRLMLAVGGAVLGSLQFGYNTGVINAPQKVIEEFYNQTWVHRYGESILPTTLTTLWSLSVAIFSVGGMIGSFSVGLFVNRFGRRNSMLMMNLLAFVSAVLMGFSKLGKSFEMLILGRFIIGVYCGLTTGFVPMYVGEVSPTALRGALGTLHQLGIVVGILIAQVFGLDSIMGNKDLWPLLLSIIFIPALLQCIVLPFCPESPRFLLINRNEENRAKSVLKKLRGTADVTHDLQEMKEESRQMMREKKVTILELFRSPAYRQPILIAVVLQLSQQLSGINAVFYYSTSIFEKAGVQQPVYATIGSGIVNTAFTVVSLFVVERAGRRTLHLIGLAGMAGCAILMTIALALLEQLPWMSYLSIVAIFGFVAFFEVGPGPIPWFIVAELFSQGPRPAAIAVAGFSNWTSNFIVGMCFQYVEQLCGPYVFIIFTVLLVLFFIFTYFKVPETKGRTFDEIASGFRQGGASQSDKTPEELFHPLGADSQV
structure (smiles),measurement,setting,value
CC1(C)N=C(N)N=C(N)N1c1cccc(I)c1,inhibition,[1],0.23%
same,inhibition,[2],-0.04%
same,inhibition,[3],0.13%
CCc1c[nH]c2c(N3CCCC3=O)cc(C(=O)N[C@@H](Cc3ccccc3)[C@H](O)CNC(C)(C)c3cccc(C(F)(F)F)c3)cc12,inhibition,[1],-1.29%
same,inhibition,[2],-2.43%
same,inhibition,[3],-0.27%
N[C@@H](Cc1ccc(O)cc1)C(=O)NC(c1ccccc1)c1c(O)ccc2ccccc12 (stereo not given in full),inhibition,[1],-0.12%
same,inhibition,[2],-0.91%
same,inhibition,[3],-0.99%
CCc1ccc(CN2CCC(CN(c3ccc(N4CCOCC4)c(F)c3)S(=O)(=O)c3ccc(C(C)(C)CC)cc3)CC2)cc1,inhibition,[1],3.54%
same,inhibition,[2],0.74%
same,inhibition,[3],3.68%
COCCOc1ccc(Nc2nccc(-c3c(-c4cccc(NC(=O)c5c(F)cccc5F)c4)nn4ccccc34)n2)cc1F,inhibition,[1],7.82%
same,inhibition,[2],10.9%
same,inhibition,[3],1.25%
C=CCOc1ccc(-c2c(C)[nH]c(C)c(Br)c2=O)cc1,inhibition,[1],2.12%
same,inhibition,[2],2.01%
same,inhibition,[3],-0.17%
CN(C)CCNCc1cccc(-c2ccc3c(Nc4ccc(Oc5ccccn5)cc4)ccnc3c2)c1,inhibition,[1],0.48%
same,inhibition,[2],1.4%
same,inhibition,[3],0.21%
CCC(C)NC(=O)Nc1ccc(-c2cccc(-c3nc4ccccc4[nH]3)c2)cc1 (stereo not given),inhibition,[1],-0.78%
same,inhibition,[2],4.24%
same,inhibition,[3],5.49%
COc1ccc(NC(=O)[C@H](Cc2ccccc2)Nc2cc(C)nc(NCCc3ccccc3OC)n2)cc1,inhibition,[1],-0.03%
same,inhibition,[2],-1.38%
same,inhibition,[3],-0.97%
CN(C)Cc1ccc(-c2ccc3c(Nc4ccc(Cl)cc4F)ccnc3c2)o1,inhibition,[1],-1.45%
same,inhibition,[2],-1.56%
same,inhibition,[3],5.24%
O=C(NC1CCN(Cc2ccc(Cl)cc2)CC1)c1cn(-c2ccccc2)nc1-c1cccnc1,inhibition,[1],1.12%
same,inhibition,[2],0.95%
same,inhibition,[3],1.49%
COc1ccc(Nc2nc(NC3CCN(C)CC3)cc(-c3ccc(OC)cc3)n2)cc1,inhibition,[1],2.07%
same,inhibition,[2],2.61%
same,inhibition,[3],2.87%
O=C(Nc1ccon1)c1cc(-c2cccnc2)nc2ccc(Br)cc12,inhibition,[1],2.83%
same,inhibition,[2],5.32%
same,inhibition,[3],0.72%
CCOC(=O)c1cnc2cc(N3CCCC3)c(Cl)cc2c1OCC,inhibition,[1],1.28%
same,inhibition,[2],-0.81%
same,inhibition,[3],0.52%
O=C(Nc1cccc(C(F)(F)F)c1)NC1CCN(c2ccnc3cc(Cl)ccc23)CC1,inhibition,[1],1.6%
same,inhibition,[2],1.64%
same,inhibition,[3],-1.47%
Cc1cccc(NC(=O)c2ccc(C(=O)NC3CCN(CC4CCCCC4)CC3)cc2)c1,inhibition,[1],4.08%
same,inhibition,[2],7.67%
same,inhibition,[3],4.8%
Brc1cc(Br)c2c(c1)C(NCCCNC1CCNc3c(Br)cc(Br)cc31)CCN2 (stereo not given),inhibition,[1],1.08%
same,inhibition,[2],0.89%
same,inhibition,[3],0.34%
CCCO[C@H](C(=O)OC)[C@@H](CC1Cc2ccccc2C1)C(=O)NCCC1=CCCCC1,inhibition,[1],1.54%
same,inhibition,[2],1.34%
same,inhibition,[3],2.2%
O=c1cc(NCCCNCc2cc3ccc(Br)cc3s2)[nH]c2ccccc12,inhibition,[1],-0.97%
same,inhibition,[2],-0.27%
same,inhibition,[3],0.6%
CC(C)NCc1ccc(-c2cccc(-c3nc4cc(C(F)(F)F)ccc4[nH]3)c2)cc1,inhibition,[1],3.55%
same,inhibition,[2],3.48%
same,inhibition,[3],4.16%
COc1c(C2CCN(CCCCNC(=O)c3oc(-c4ccc(Cl)cc4)cc3CO)CC2)ccc2c1CCCC2,inhibition,[1],1.58%
same,inhibition,[2],1.81%
same,inhibition,[3],3.08%
c1csc(-c2ccc3c(c2)CC(NCc2c[nH]c4cnccc24)C3)c1 (stereo not given),inhibition,[1],4.86%
same,inhibition,[2],5.34%
same,inhibition,[3],5.84%
Cc1cccc(Nc2nc(N[C@@H]3CCCNC3)nc3cc[nH]c(=O)c23)c1,inhibition,[1],92.3%
same,inhibition,[2],85.2%
same,inhibition,[3],83.4%
Cc1cc(N[C@@H](CC(C)C)C(=O)NC2CCCC2)nc(NCC2CCCCC2)n1,inhibition,[1],3.95%
same,inhibition,[2],3.89%
same,inhibition,[3],0.25%
CCCC(C)Nc1nc(C)cc(N[C@@H](CC(C)C)C(=O)NCCc2ccccc2)n1 (stereo not given in full),inhibition,[1],7.28%
same,inhibition,[2],6.41%
same,inhibition,[3],8.06%
CC(C)(C)c1ccc(C(=O)N2CCC3(CC2)C(=O)N(CC(=O)NCC2CCCO2)CN3c2ccccc2)cc1 (stereo not given),inhibition,[1],0.44%
same,inhibition,[2],4.61%
same,inhibition,[3],0.02%
O=C(Nc1ccc(Cl)cc1)c1cccc(S(=O)(=O)NC2CCN(CC3CCCCC3)CC2)c1,inhibition,[1],0.8%
same,inhibition,[2],1.68%
same,inhibition,[3],3.31%
N=C(N)c1ccc(NC(=O)Cc2nc3cc(C(=N)N)ccc3[nH]2)cc1,inhibition,[1],-0.77%
same,inhibition,[2],-0.09%
same,inhibition,[3],-0.08%
COc1cc(Br)c(S(=O)(=O)n2cc(CN3CCC(N)CC3)c3cc(Cl)ccc32)cc1OC,inhibition,[1],1.4%
same,inhibition,[2],2.11%
same,inhibition,[3],0.57%
CCOC(=O)c1ccc(NC(=O)N(Cc2ccc(-c3cccc(CN4CCNCC4)c3)cc2)C2CCN(Cc3ccccc3)CC2)cc1,inhibition,[1],2.49%
same,inhibition,[2],1.96%
same,inhibition,[3],7.56%
Clc1ccc(-c2cnc3ccc(NCc4ccncc4)nn23)cc1,inhibition,[1],2.08%
same,inhibition,[2],0.84%
same,inhibition,[3],-0.5%
COc1cc(OC)cc(-c2nn(-c3ccc([N+](=O)[O-])cc3Cl)c(=S)n2CC2CCCO2)c1 (stereo not given),inhibition,[1],3.14%
same,inhibition,[2],-3.05%
same,inhibition,[3],2.53%
COc1ccc2c(c1)[nH]c1c(/C=C/c3ccc([N+](=O)[O-])cc3)nccc12,inhibition,[1],3.75%
same,inhibition,[2],4.42%
same,inhibition,[3],3.6%
CC1CCCN1Cc1ccc(-c2ccc3c(=O)cc(CCc4cccc(F)c4F)n(CC(=O)N(C)Cc4ccc(-c5ccc(C(F)(F)F)cc5)cc4)c3n2)cc1 (stereo not given),inhibition,[1],-0.63%
same,inhibition,[2],-4.81%
same,inhibition,[3],10.4%
Cc1ccc(NC(=O)NC2CCN(CCCCCNC(=O)C3CC3c3ccc(Cl)c(Cl)c3)CC2)cc1 (stereo not given),inhibition,[1],-4.5%
same,inhibition,[2],-2.29%
same,inhibition,[3],-3.29%
CN(C)c1cccc2c1nc(-c1ccc3c(c1)CCO3)n2CCNCc1ccccc1,inhibition,[1],11.7%
same,inhibition,[2],8.56%
same,inhibition,[3],5.57%
c1cc(CN2CCN(CCN3CCOCC3)CC2)cc(-c2ccc(-c3nc4ccccc4[nH]3)cc2)c1,inhibition,[1],10.9%
same,inhibition,[2],6.81%
same,inhibition,[3],9.58%
C[C@H](Cc1ccc(OCCCCCCOc2ccc(C[C@@H](C)N[C@H](C)c3ccccc3)cc2)cc1)NC[C@H](O)c1cccc(Cl)c1,inhibition,[1],106%
same,inhibition,[2],94%
same,inhibition,[3],82.4%
O=C(NC1CCN(Cc2ccc(O)cc2)CC1)c1ccc(Cl)c(Cl)c1,inhibition,[1],4.53%
same,inhibition,[2],4.25%
same,inhibition,[3],-3.12%
CCOc1c(CNCCCNc2cc(=O)c3ccccc3[nH]2)cc(I)cc1C(C)(C)C,inhibition,[1],-0.21%
same,inhibition,[2],1.18%
same,inhibition,[3],0.27%
COc1ccc2ncc(C#N)c(CCN3C4CCC3CC(NCc3ccc5c(n3)NC(=O)CS5)C4)c2c1 (stereo not given),inhibition,[1],4.35%
same,inhibition,[2],4.33%
same,inhibition,[3],1.45%
O=c1cc(N2CCNCC2)c(Cl)nn1Cc1ccc(NS(=O)(=O)c2ccc(Oc3ccccc3)cc2)cc1,inhibition,[1],1.25%
same,inhibition,[2],3.7%
same,inhibition,[3],1.23%
O=C(/C=C/c1ccc([N+](=O)[O-])cc1)N1CCC(NS(=O)(=O)c2cccc(C(F)(F)F)c2)CC1,inhibition,[1],3.4%
same,inhibition,[2],3%
same,inhibition,[3],0.97%
COc1cc(Cc2cnc(N)nc2N)cc(OCCCCNS(=O)(=O)C(F)(F)F)c1OC,inhibition,[1],1.9%
same,inhibition,[2],1.69%
same,inhibition,[3],1.88%
CCCc1cc(Cc2cnc(N)nc2N)cc(CCC)c1OCCCCCC(=O)OCC,inhibition,[1],4.7%
same,inhibition,[2],2.93%
same,inhibition,[3],2.52%
Cc1c(Oc2ccc(-n3ccnc3)cc2)ncnc1N1CCC2(CC1)CNCc1ccccc12,inhibition,[1],10.5%
same,inhibition,[2],8.76%
same,inhibition,[3],2.5%
O=C(COc1ccc(Cl)c(Cl)c1)NCCCCCN1CCCN(C(=O)Nc2cc(Cl)cc(Cl)c2)CC1,inhibition,[1],5.88%
same,inhibition,[2],-0.58%
same,inhibition,[3],6.4%
O=C(CCc1c[nH]cn1)Nc1ccc(-c2ccc(-c3nc4ccccc4[nH]3)cc2)cc1,inhibition,[1],19.3%
same,inhibition,[2],16.7%
same,inhibition,[3],15.2%
N#Cc1ccc2c(c1)CCN(CCC1CCC(Nc3ncnc4ccccc34)CC1)C2 (stereo not given),inhibition,[1],10.7%
same,inhibition,[2],3.96%
same,inhibition,[3],4.21%
CCc1cccc2sc(N3CCN(C(=O)c4ccc([N+](=O)[O-])o4)CC3)nc12,inhibition,[1],71.2%
same,inhibition,[2],69.1%
same,inhibition,[3],36.8%
CC(C)Cn1c(Sc2ccc(C#N)c([N+](=O)[O-])c2)nnc1-c1ccc(N(C)C)cc1,inhibition,[1],-0.55%
same,inhibition,[2],0.63%
same,inhibition,[3],-4.37%
O=S(=O)(NCCN1CCCC1)c1ccc(-c2ccc(CNCc3ccsc3)cc2)s1,inhibition,[1],10.5%
same,inhibition,[2],7.66%
same,inhibition,[3],4.76%
CN1CCC(C(=O)Nc2cccc(-c3ccc(-c4nc5cc(C(F)(F)F)ccc5[nH]4)s3)c2)CC1,inhibition,[1],9.29%
same,inhibition,[2],10%
same,inhibition,[3],6.1%
COc1ccc2nc(N3CCN(C(=O)OC(C)(C)C)CC3)nc(NCCCc3ccccc3)c2c1,inhibition,[1],28.4%
same,inhibition,[2],23.1%
same,inhibition,[3],8.03%
Cc1ccc(NC(=O)NC2CCN(CCCCCNC(=O)/C=C/c3ccc(Cl)c(Cl)c3)CC2)cc1C,inhibition,[1],-0.29%
same,inhibition,[2],-0.57%
same,inhibition,[3],-1.51%
Cn1cncc1-c1cc2c(Nc3ccc(OCc4ccccc4)cc3)ncnc2cn1,inhibition,[1],4.63%
same,inhibition,[2],5.99%
same,inhibition,[3],1.66%
Cc1cc(C2CCN(CCCCNC(=O)c3ccc(NC(=O)c4ccc(Cl)cc4)cc3)CC2)c(C)cc1OC(C)C,inhibition,[1],-1.59%
same,inhibition,[2],-1.19%
same,inhibition,[3],-1.68%
COC(=O)C1=C(C)NC2=C(C(=O)CC(c3ccc(OC)c(OC)c3)C2)C1c1cccc(O)c1 (stereo not given),inhibition,[1],3.8%
same,inhibition,[2],3.84%
same,inhibition,[3],3.82%
CC(C)(C)C1CCc2onc(C(=O)Nc3cc(Cl)ccc3O)c2C1 (stereo not given),inhibition,[1],7.15%
same,inhibition,[2],5.86%
same,inhibition,[3],4.8%
O=C(Nc1nc(-c2ccccn2)cs1)c1ccc(Br)s1,inhibition,[1],-1.89%
same,inhibition,[2],4.54%
same,inhibition,[3],0.61%
CN(C)c1ccc(C=C2SC(=O)N=C2Nc2ccccc2)cc1,inhibition,[1],1.62%
same,inhibition,[2],0.09%
same,inhibition,[3],0.57%
CCCCn1c(C(C)Oc2ccc(Cl)cc2Cl)nc2cc(S(N)(=O)=O)ccc21 (stereo not given),inhibition,[1],-0.86%
same,inhibition,[2],-1.81%
same,inhibition,[3],-1.84%
CCCc1cc(=O)[nH]c(-n2nc(C)cc2NC(=O)CC(c2ccccc2)c2ccccc2)n1,inhibition,[1],-2.15%
same,inhibition,[2],1%
same,inhibition,[3],2.15%
CCOc1ccc(-c2nonc2NC(=O)c2cccs2)cc1OCC,inhibition,[1],-0.24%
same,inhibition,[2],1.17%
same,inhibition,[3],-0.56%
Cn1nc2ccc3ccccc3c2nc1=N,inhibition,[1],59.2%
same,inhibition,[2],44.1%
same,inhibition,[3],18.6%
Cn1nc(-c2ccc(NC(=O)Nc3ccc4ccccc4c3)c(F)c2)c2cnc(NCCN3CCOCC3)nc21,inhibition,[1],5.52%
same,inhibition,[2],4.79%
same,inhibition,[3],1.17%
COc1cccc(-c2cccc(NC(=O)C3CCN(Cc4ccc(O)cc4)CC3)c2)c1,inhibition,[1],0.86%
same,inhibition,[2],0.59%
same,inhibition,[3],-5.2%
CCCCc1cc(NCC)nc(Nc2ccc(F)cc2)n1,inhibition,[1],18.4%
same,inhibition,[2],10.4%
same,inhibition,[3],4.95%
COc1ccc2ncc(F)c(CCN3CC[C@@H](CNCc4nc5c(cc4C)SCC(=O)N5)C3)c2n1,inhibition,[1],3.29%
same,inhibition,[2],3.35%
same,inhibition,[3],0.49%
CCN(CC)CCN(Cc1ccc(-c2ccc(Cl)cc2)cc1)C(=O)Cn1c(CCc2cccc(F)c2F)nc(=O)c2ccccc21,inhibition,[1],-2.54%
same,inhibition,[2],-2.71%
same,inhibition,[3],-1.69%

# Source: ChEMBL document CHEMBL3433997, “St. Jude Leishmania screening dataset” (2016)
